Source: PubChem
CYP2C9 inh = blockers of cytochrome P450 2C9 activity – biochemical, luminescence, ADME assay, primary screen; P11712; CYP2C9 Supersomes, luciferin-H conversion; inhibition, % at 5 µM; actives 20% (n = 96,000);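 active means blocking of liver enzyme CYP2C9 beyond about 50% at 5 µM, limit read from the data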
CYP2C9 activ = human CYP2C9 activators, primary screen, biochemical, luminescence | Cytochrome P450 2C9 (Homo sapiens), P11712 | recombinant CYP2C9, luciferin-H conversion; hits give high values; factor 1 = untreated enzyme, 0 = blocked | actives 1.4% (n = 96,000) | activation factor at 5 µM | AID 1024, 2008;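 active means activation factor of 2 or more for CYP2C9 at a 5 µM dose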
CYP2C19 inhib = blockers of cytochrome P450 2C19 activity – biochemical, luminescence, ADME assay, primary screen. P33261. CYP2C19 Supersomes, luciferin-H EGE luminescence, 30 min. inhibition, % at 5 µM. actives 21% (n = 96,000). AID 778, 2007;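 active means CYP2C19 inhibition above a set limit at 5 µM in the primary screen, cut at about 50% in these data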
Target sequence (P33261 whole entry, looked up): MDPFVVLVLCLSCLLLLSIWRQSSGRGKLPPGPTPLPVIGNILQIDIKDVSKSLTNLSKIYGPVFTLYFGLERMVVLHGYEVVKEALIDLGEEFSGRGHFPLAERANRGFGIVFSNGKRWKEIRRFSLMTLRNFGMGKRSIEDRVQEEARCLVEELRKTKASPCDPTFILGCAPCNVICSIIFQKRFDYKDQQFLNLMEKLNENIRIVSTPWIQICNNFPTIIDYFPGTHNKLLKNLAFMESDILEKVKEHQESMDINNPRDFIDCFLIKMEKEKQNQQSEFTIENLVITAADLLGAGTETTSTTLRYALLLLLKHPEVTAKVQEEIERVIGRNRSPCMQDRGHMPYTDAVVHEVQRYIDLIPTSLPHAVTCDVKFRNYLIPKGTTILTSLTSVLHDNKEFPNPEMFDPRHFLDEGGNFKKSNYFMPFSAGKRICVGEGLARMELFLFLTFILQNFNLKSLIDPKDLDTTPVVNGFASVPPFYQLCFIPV
PLAP activator = PLAP enzyme activators, biochemical, luminescence, HTS; purified PLAP enzyme, luminescent substrate read-out; hits give high values; Alkaline phosphatase, placental type (Homo sapiens), P05187; activation fold at 20 µM; actives 1.2% (n = 96,000); AID 696, 2007; in the data active means activation fold above about 2
CYP2C19 act = human CYP2C19 activators, primary screen, biochemical, luminescence; recombinant CYP2C19, luciferin-H EGE luminescence; hits give high values; 0 = fully inhibited enzyme, 1 = untreated enzyme; activation factor at 5 µM; 96,000 tested, under 10 active; AID 1025, 2008;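 active means activation factor of at least 2 at 5 µM in the primary screen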
Numbers stand for hits; 0 = inactive. Only some compounds are listed: those with a hit (about 31% of all), similar ones and a draw of the others.

SMILES	CYP2C9 inh	CYP2C9 activ	CYP2C19 inhib	PLAP activator	CYP2C19 act
O=C(COC(=O)c1cccc(S(=O)(=O)N2CCc3ccccc3C2)c1)NCc1ccco1	0	0	0	0	0
CCOc1cnc(-c2ccc(OC)cc2)o1	0	0	0	0	0
COc1ccc(-c2nc3n(n2)C(c2ccccc2)C2=C(CCCC2=O)N3)cc1OC (stereo not drawn)	0	0	0	0	0
CN(C)C(=O)C1OC(C)(C)OC1C(=O)N(C)C (stereo not drawn)	0	0	0	0	0
Cc1noc2ncc(C(=O)c3cc(F)ccc3O)cc12	50	0	96	0	0
O=C(c1ccco1)c1cn(CC(=O)N2CCCc3ccccc32)c2ccccc12	100.0	0	98.1	0	0
COC(=O)CCC(=O)NC(=S)Nc1cc(Cl)ccc1Cl	53	0	54	0	0
CCOC(=O)c1[nH]c(C)c(C(=O)OCc2c(C)noc2C)c1C	65	0	0	0	0
COCCNC(=O)COc1ccc(Oc2ccccc2)cc1	0	0	0	0	0
Cc1onc(-c2ccccc2Cl)c1C(=O)NCc1ccccc1	58	0	88	0	0
Cc1ccccc1C(=O)N1CCN(c2ccc(NC(=O)c3ccco3)cc2Cl)CC1	0	0	0	0	0
COc1ccc(S(=O)(=O)N2CCCC2C(=O)Nc2ccc(C(C)=O)cc2)cc1 (stereo not drawn)	0	0	57	0	0
O=C(Nc1ccc(N2CCN(C(=O)c3ccc(Cl)cc3)CC2)cc1)c1cc2ccccc2o1	0	0	0	0	0
CCCc1cc(=O)n2[nH]c(NCc3c(F)cccc3Cl)nc2n1	0	0	0	0	0
CN1CCN(Cc2nc3c(c(=O)[nH]c(=O)n3C)n2Cc2c(F)cccc2Cl)CC1	0	0	0	0	0
COc1ccc(CNC(=O)C(CCSC)NC(=O)c2ccco2)cc1 (stereo not drawn)	0	0	60.1	0	0
COc1ccc(-c2nc(CSCC(=O)NCc3ccc4c(c3)OCO4)c(C)o2)cc1OC	53	0	65	0	0
COc1ccc(-c2nnc(-c3ccc(N)cc3)o2)cc1	76.6	0	0	0	0
N#CC1(Cc2ccccc2)c2ccccc2C=CN1C(=O)c1ccccc1 (stereo not drawn)	71.7	0	92.9	0	0
O=C(NCCc1ccc(F)cc1)N1CCOCC1	0	0	0	0	0
COC(=O)Nc1ccc(S(=O)(=O)N2CCCC(C(=O)Nc3cccc4c3OCCO4)C2)cc1 (stereo not drawn)	83.1	0	63.9	0	0
COc1ccc(-c2nnc(SC(C)C(=O)NCc3ccc4c(c3)OCO4)n2Cc2ccco2)cc1 (stereo not drawn)	0	0	0	0	0
CCOc1ccc(-c2nnn(CCC(=O)O)n2)cc1OC	0	0	0	0	0
COc1ccc(NC(=O)Cn2nnc(-c3ccccc3NC(=O)C3CC3)n2)cc1	0	0	94	0	0
O=S(=O)(Nc1cccnc1)c1cccc(C(F)(F)F)c1	0	0	0	0	0
SMILES	CYP2C9 inh	CYP2C9 activ	CYP2C19 inhib	PLAP activator	CYP2C19 act
COc1ccc(C(=O)N(Cc2nc(-c3ccc(C)cc3)no2)C2CCCCC2)cc1OC	81.2	0	81.5	0	0
COc1ccc(N2C(=NC(C)=O)SC3CS(=O)(=O)CC32)cc1OC (stereo not drawn)	0	0	0	0	0
Cc1cc(=O)[nH]c(SCc2nnc(-c3ccccc3)o2)n1	0	0	0	0	0
COc1cccc(C2CC(c3cccc(Br)c3)n3nc(N)nc3N2)c1 (stereo not drawn)	0	0	0	0	0
CC(/C=C1\N=C(SCc2ccccc2Cl)SC1=O)=C\c1ccccc1	0	0	0	0	0
CC(/C=N/NC(=O)c1cc(C(C)(C)C)[nH]n1)=C\c1ccccc1	60.2	0	0	0	0
CN(C)c1nc(-c2ccc([N+](=O)[O-])cc2)cs1	0	0	0	0	0
CCOC(=O)c1oc2cccc(O)c2c1CN1CCOCC1	0	0	60	0	0
CC(Oc1ccccc1Cl)c1nnc(N)s1 (stereo not drawn)	0	0	0	0	0
c1ccc(N=P(c2nc3ccccc3o2)(N2CCOCC2)N2CCOCC2)cc1	0	0	0	0	0
Cc1cccc(Cc2c(C)nc3c(C(=O)N4CCN(Cc5ccc6c(c5)OCO6)CC4)cnn3c2C)c1	76	0	93	0	0
CCOC(=O)N1CCN(S(=O)(=O)c2ccc3[nH]c(=O)sc3c2)CC1	0	0	0	0	0
O=C(NC1CCC(NC(=O)C(F)(F)C(F)F)CC1)C(F)(F)C(F)F (stereo not drawn)	0	0	0	0	0
CCN(CC)S(=O)(=O)c1cc(OC)c(Cl)cc1Cl	0	3	97	0	0
Cc1ccccc1NC(=O)c1sc2nc3c(c(-c4ccco4)c2c1N)CCCC3	64	0	0	0	0
O=C(NCC(c1cccnc1)N1CCN(c2ccccc2F)CC1)c1ccccc1 (stereo not drawn)	0	0	52.2	0	0
Cc1ccc2cccc(NC(=S)NC(=O)c3ccccc3)c2n1	0	2.7	0	0	0
COC(=O)c1ccccc1NS(=O)(=O)c1ccc(O)c(C(=O)O)c1	91	0	0	0	0
Cc1ccc2cccnc2c1NC(=S)NC(=O)c1ccccc1	0	0	0	0	0
CC(C)Cn1c(SCC(=O)NCc2ccc(Cl)cc2)nnc1-c1cccc(S(=O)(=O)N2CCOCC2)c1	60.8	0	0	0	0
CCOc1ccc(C(=O)Nc2ccccc2N2CCCC2)cc1	0	0	0	0	0
CCOC(=O)c1cc(-c2ccc(/C=C3/C(=O)NC(=O)C(C#N)=C3C)o2)ccc1Cl	71.2	0	0	0	0
Nc1c2c(nc3ccc(Br)cc13)N(c1ccccc1)CC2	87	0	89	0	0
COc1ccc(CCNC(=O)NC23CC4CC(CC(C4)C2)C3)cc1	0	0	53	0	0
Cn1c(SCc2c(Cl)cccc2Cl)nc(C(F)(F)F)cc1=O	0	0	0	0	0
SMILES	CYP2C9 inh	CYP2C9 activ	CYP2C19 inhib	PLAP activator	CYP2C19 act
CC1(C)OC(=O)N(c2ccccc2)C12C=Cc1cc(Br)ccc1O2 (stereo not drawn)	85	0	83	0	0
COc1ccc(C)cc1NC(=O)C1CCN(S(=O)(=O)c2cccc3cccnc23)CC1	0	2.7	0	0	0
Cc1ccccc1-n1c(SCC(=O)c2cc(C)n(C)c2C)nnc1-c1cccnc1	62.3	0	67.2	0	0
O=C(Nc1cccc(C(=O)N2CCOCC2)c1)c1cncc(Br)c1	0	0	0	0	0
COc1c(F)c(F)c(C(=O)Nc2ccc(N3CCN(C(C)=O)CC3)c(Cl)c2)c(F)c1F	66.3	0	0	0	0
Cc1ccc(S(=O)(=O)/C(C#N)=C/c2c(N3CCOCC3)nc3ccccn3c2=O)cc1	0	0	0	0	0
CCOc1ccc2nc(NCCNC(=O)C3CC3)c(C)cc2c1	52	0	56	0	0
O=C(c1ccccc1)c1coc2ccc(O)c(CN3CCOCC3)c12	56	0	96	0	0
